According to the supplement of paper PMC7411640:
Where a name gives a salt, the structure may show the parent alone.

Tested on: MDA-MB-468
Experiment: phospho-S6 immunofluorescence (DAPI-normalised), per-plate z-score; higher = higher phospho-S6 signal (less pathway suppression)
Settings: 24 h
Description: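 GPCR-targeted compound library (MedChemExpress HY-L006) tested on MDA-MB-468 PTEN-null TNBC cells in 384-well plates at 0.1, 1 or 10 uM, combined with vehicle, GDC0941 450 nM or lapatinib 1 uM, for 24 h. Phospho-S6 (S240/244) immunofluorescence normalised to DAPI and expressed as a per-plate z-score; values are the mean of biological triplicates.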

Structure (SMILES) | phospho-S6 immunofluorescence (z-score) (co-treatment: GDC0941 450 nM) | phospho-S6 immunofluorescence (z-score) (co-treatment: lapatinib 1 uM) | phospho-S6 immunofluorescence (z-score) (co-treatment: vehicle)
CN(C)CCN1C(=O)c2cccc3cc(NC(N)=O)cc(c23)C1=O (compound 10 µM) | 1.29 | 7.09 | 0.12
C[N+]1(C)CCC(OC(=O)C(O)(c2ccccc2)C2CCCC2)C1 (stereo not drawn) [Glycopyrrolate] (compound 10 µM) | 0.59 | 0.25 | 1.14
CCN(CC)CC#CCOC(=O)C(O)(c1ccccc1)C1CCCCC1 (stereo not drawn) [Oxybutynin (chloride)] (compound 10 µM) | 1.35 | 0.51 | 0.53
Nc1nc(CC(=O)Nc2ccc(CCNC[C@H](O)c3ccccc3)cc2)cs1 [Mirabegron] (compound 10 µM) | 0.91 | 1.75 | 0.56
O=c1cc(C(Cl)(Cl)Cl)oc2ccc(Cl)cc12 (compound 10 µM) | 0.54 | -0.11 | 0.44
Cc1cccn2c(=O)c(C=C(C#N)c3nc4ccccc4s3)c(Oc3ccc(F)cc3)nc12 (compound 10 µM) | 0.33 | 1.14 | -0.48
Cn1c(SCC(=O)N2CCC[C@H]2C(=O)Nc2ccccc2-c2ccccc2)nc2ccccc21 (compound 10 µM) | 0.08 | 1.59 | 0.81
CCCCN1CCC(CNC(=O)c2c3n(c4ccccc24)CCCO3)CC1 [Piboserod] (compound 10 µM) | -0.39 | -0.44 | 0.08
CN1[C@@H]2CC[C@H]1C[C@@H](OC(=O)C(O)c1ccccc1)C2 (stereo partly drawn) [Homatropine (Bromide)] (compound 10 µM) | -0.26 | 0.08 | 0.37
OC(CCCN1CCCCC1)(c1ccccc1)c1ccccc1 [Diphenidol (hydrochloride)] (compound 10 µM) | 0.19 | 1.09 | 0.38
N=C(N)NCCC[C@H](NC(=O)[C@H](Cc1ccccc1)NC(=O)[C@@H]1CCCN1C(=O)[C@H](CO)NC(=O)[C@H](Cc1ccccc1)NC(=O)CNC(=O)[C@@H]1CCCN1C(=O)[C@@H]1CCCN1C(=O)[C@@H](N)CCCNC(=N)N)C(=O)O [Bradykinin] (compound 10 µM) | -0.14 | 0.5 | -0.36
